Reference: the supplement of paper PMC12636033
± gives the standard deviation of the averaged measurements. Over roughly 33,000 sequences, “E-score (rank enrichment, -0.5 to 0.5)” has its median near -0.0043; the highest 2% begin near 0.24. This is one part of a sample in which the highest values are shown more often than they occur.

Tested on: 2Sp-muMax20 (muMax20 with two 2,6-bis(methyl)pyridine Cys staples)
Assay: PBM 8-mer E-score (E-score (rank enrichment, -0.5 to 0.5)); higher = stronger preferential binding
Protocol: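 Protein binding microarray (universal PBM chip covering all 10-mers in fixed probe flanks) with chemically synthesized human Max(13-93) bHLH-LZ analogs (not full-length Max) bearing noncanonical residues (hArg, Tha, Aib, Nle at 65) and aromatic Cys staples. Read-out per 8-mer (and its reverse complement): E-score (rank-based enrichment, -0.5 to 0.5) and Z-score of median probe intensity.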

| Sequence | PBM 8-mer E-score |
| --- | --- |
| TCTTATAA | 0.193 ± 0.04 |
| CAACTATA | 0.203 ± 0.018 |
| CGCTTTAG | 0.0627 ± 0.011 |
| TCAATGGA | -0.0717 ± 0.0065 |
| CTCCTGCC | 0.0184 ± 0.066 |
| CTCGGTGC | -0.163 ± 0.12 |
| ATTAATGC | 0.14 ± 0.0056 |
| CTAAATAC | 0.249 ± 0.037 |
| TACGTAAA | 0.183 ± 0.046 |
| AATTAGTC | 0.0516 ± 0.035 |
| CGTCGCGA | 0.00718 ± 0.059 |
| ACCACGTG | 0.436 ± 0.012 |
| GAATGCTA | -0.14 ± 0.023 |
| GTCCTTGA | -0.198 ± 0.017 |
| ATTAATGG | 0.0949 ± 0.013 |
| GGTAAGAC | -0.0928 ± 0.022 |
| AAAAGCTA | 0.141 ± 0.049 |
| ATTATGTG | 0.19 ± 0.015 |
| ATTCTCAA | 0.123 ± 0.02 |
| GACCCCAC | 0.131 ± 0.021 |
| AAACAATA | 0.101 ± 0.046 |
| CAAACATG | 0.157 ± 0.079 |
| TCGATACA | 0.197 ± 0.0083 |
| CAAATGTG | 0.0759 ± 0.025 |
| CCGTTACC | -0.0555 ± 0.027 |

| Sequence | PBM 8-mer E-score |
| --- | --- |
| ACTGACTA | -0.00544 ± 0.014 |
| AATGCTGA | 0.11 ± 0.11 |
| ATATCAGA | 0.0984 ± 0.019 |
| CTCATTAC | 0.197 ± 0.087 |
| CGTTTATC | -0.0397 ± 0.011 |
| CACGCGGA | 0.357 ± 0.015 |
| AGTGGGTA | 0.166 ± 0.0072 |
| ACAGTGGC | -0.0719 ± 0.054 |
| ACCACCCC | 0.0435 ± 0.03 |
| AACGGTCC | -0.298 ± 0.1 |
| AATGCGTC | -0.0127 ± 0.03 |
| AGGGCGAA | -0.00371 ± 0.021 |
| ATAACGTC | 0.138 ± 0.029 |
| AGGAGTTA | 0.109 ± 0.0086 |
| ATAATCAC | 0.0279 ± 0.026 |
| CATTTATA | 0.141 ± 0.023 |
| CTAGGGGA | 0.0989 ± 0.024 |
| GTGGTAAA | -0.0637 ± 0.0084 |
| ACTATTAA | 0.157 ± 0.022 |
| AATGAATT | 0.179 ± 0.031 |
| ATAACGTA | 0.107 ± 0.085 |
| ATGACTTA | 0.0917 ± 0.049 |
| GTATTAAA | 0.134 ± 0.014 |
| CTGCGTAA | -0.0976 ± 0.042 |
| GACCCTTA | -0.0689 ± 0.0029 |

| Sequence | PBM 8-mer E-score |
| --- | --- |
| AAAAGCGC | 0.236 ± 0.064 |
| ACTAGAAC | 0.0769 ± 0.048 |
| AGAGATCC | -0.0549 ± 0.05 |
| ATTCGCCC | 0.0547 ± 0.0036 |
| AAGGCGCC | 0.175 ± 0.087 |
| CTATGATA | 0.0216 ± 0.058 |
| AATACATA | 0.139 ± 0.0041 |
| CCCGCCCC | 0.281 ± 0.022 |
| GTACATAA | 0.171 ± 0.011 |
| CTGCGTTA | -0.0622 ± 0.026 |
| CCTTGCCA | -0.0434 ± 0.087 |
| GCTGTTGA | -0.119 ± 0.013 |
| CCCCTCCA | 0.236 ± 0.033 |
| AGCATGAA | 0.174 ± 0.04 |
| AGTTCCCC | -0.0334 ± 0.025 |
| ATTGATTA | 0.124 ± 0.078 |
| CATTCTTA | 0.145 ± 0.085 |
| CACGGCGC | -0.0163 ± 0.17 |
| ATAAAACA | 0.244 ± 0.067 |
| GTAATCTA | 0.259 ± 0.056 |
| ATAACTTC | 0.0494 ± 0.033 |
| ATTACAGG | 0.312 ± 0.042 |
| CCGAATAA | 0.0378 ± 0.031 |
| AAAAGGCC | 0.3 ± 0.0042 |
| CATGATAA | 0.267 ± 0.065 |

| Sequence | PBM 8-mer E-score |
| --- | --- |
| CATGGCTA | 0.245 ± 0.055 |
| GAAGGTCA | -0.106 ± 0.027 |
| CTTTTCAC | 0.287 ± 0.021 |
| ATGAAAGA | 0.095 ± 0.12 |
| AAACAGAC | 0.143 ± 0.097 |
| AATTTATC | 0.105 ± 0.038 |
| CAATAAAA | 0.294 ± 0.052 |
| CACATATC | 0.223 ± 0.019 |
| ATGCAATA | 0.246 ± 0.0094 |
| GATAATCC | -0.0127 ± 0.051 |
| ATTGTCTA | 0.269 ± 0.012 |
| GGCATGCA | 0.0431 ± 0.062 |
| CAGAGGCC | -0.0446 ± 0.062 |
| ACATATAA | 0.333 ± 0.0052 |
| TATCCCCA | 0.239 ± 0.014 |
| GTGCGTAA | 0.0529 ± 0.0043 |
| AAGTCAAA | 0.0188 ± 0.0089 |
| AAAACATA | 0.0989 ± 0.11 |
| AATGAAGC | 0.0104 ± 0.028 |
| CCCCACAC | 0.229 ± 0.021 |
| AATTGATG | 0.25 ± 0.021 |
| AACGTGCC | 0.0275 ± 0.036 |
| CGCGCAGC | -0.126 ± 0.023 |
| ATTATACG | 0.125 ± 0.014 |
| TCGTACAA | 0.1 ± 0.042 |

| Sequence | PBM 8-mer E-score |
| --- | --- |
| GATTATAA | 0.154 ± 0.034 |
| AACATAAT | 0.285 ± 0.053 |
| AATATACA | 0.272 ± 0.012 |
| TGGAACCA | -0.0848 ± 0.06 |
| TACGTGGA | 0.0461 ± 0.0044 |
| AGCAAGAT | -0.0742 ± 0.058 |
| AAGAGCCT | 0.00281 ± 0.074 |
| CTACAGTA | 0.136 ± 0.017 |
| CATGTACA | 0.143 ± 0.1 |
| ATTAATAC | 0.256 ± 0.1 |
| ACCTGTGC | -0.0312 ± 0.029 |
| TACATATA | 0.262 ± 0.09 |
| GGATTGCC | -0.202 ± 0.012 |
| ATATTAGA | 0.235 ± 0.012 |
| AAATTATG | 0.134 ± 0.036 |
| CCACGTAC | 0.0687 ± 0.048 |
| GTCCATCA | -0.0683 ± 0.092 |
| GATTACGA | 0.0561 ± 0.094 |
| CGGTTCCC | -0.179 ± 0.095 |
| CATTGATA | 0.179 ± 0.1 |
| GTGACTAA | 0.0929 ± 0.037 |
| AGTATAAC | 0.0726 ± 0.034 |
| TAGTCAAA | 0.27 ± 0.033 |
| GGGTAAAA | 0.146 ± 0.043 |
| CCGTGGTA | -0.156 ± 0.15 |

| Sequence | PBM 8-mer E-score |
| --- | --- |
| CTTGTTTA | -0.0208 ± 0.029 |
| CGCTTAAA | 0.0219 ± 0.026 |
| ACACGCGT | 0.272 ± 0.021 |
| TCTATACA | 0.111 ± 0.0021 |
| AACAAGTT | 0.0512 ± 0.042 |
| ATTTTGCA | 0.143 ± 0.086 |
| TACATAAA | 0.229 ± 0.018 |
| CATAATGG | 0.153 ± 0.026 |
| CACCGCGG | -0.121 ± 0.021 |
| AAGGTTTA | -0.18 ± 0.048 |
| GCTGAGAC | -0.0936 ± 0.027 |
| AGCCGGTG | -0.254 ± 0.045 |
| ATACAAGC | 0.252 ± 0.076 |
| ATTGTATG | 0.135 ± 0.036 |
| ATAGCATC | 0.118 ± 0.015 |
| ACCGAGCT | -0.158 ± 0.00061 |
| ACACGTGA | 0.412 ± 0.034 |
| AATAAAAT | 0.103 ± 0.12 |
| CACGCGAA | 0.0343 ± 0.011 |
| CACCATTA | -0.0267 ± 0.11 |
| AATCCCAC | 0.00653 ± 0.032 |
| AAGAAGCT | -0.12 ± 0.0019 |
| CAAGACGG | -0.109 ± 0.028 |
| CACACGTG | 0.384 ± 0.019 |
| AATACAAG | 0.245 ± 0.086 |

| Sequence | PBM 8-mer E-score |
| --- | --- |
| ATGGGCGA | 0.0316 ± 0.058 |
| AATCCCGG | -0.104 ± 0.0059 |
| AGGTGGAT | -0.1057 ± 0.00054 |
| TAAATTGA | 0.123 ± 0.068 |
| GTTGTCTA | 0.0499 ± 0.064 |
| GTACGCAA | -0.0841 ± 0.033 |
| ATAATCTG | 0.123 ± 0.1 |
| TACATGCA | 0.222 ± 0.018 |
| GTTTAGGA | -0.13 ± 0.036 |
| ATTAACTA | 0.16 ± 0.003 |
| CTAATATA | 0.1721 ± 0.00093 |
| ACCTCGGA | -0.233 ± 0.0065 |
| AATAACAC | 0.134 ± 0.04 |
| TATTCTAA | 0.246 ± 0.003 |
| CGCGTCTC | 0.157 ± 0.072 |
| CATTCGCA | 0.0276 ± 0.0019 |
| AATATTTC | 0.0962 ± 0.04 |
| CGCGTGCA | 0.263 ± 0.035 |
| CTATATCC | 0.169 ± 0.018 |
| AGAGCTAA | -0.0564 ± 0.081 |
| GATAGGGC | 0.081 ± 0.019 |
| ATAAATAG | 0.191 ± 0.021 |
| ACGCACAG | -0.104 ± 0.024 |
